Molecules are shown by their SMILES. Results filed as inconclusive are left out. Unmarked numbers belong to inactive results. The source made the active and inactive calls. Calls come from the whole dose curve; as a rule, active = well fitted inhibition curve with a large enough effect; inconclusive = small, poorly fitted or top-dose-only effect, or effect the other way; inactive = no such curve, though single readings can be large or run the other way.
% is set by controls: 0 for no effect and ±100 for the full control effect; potency is the fitted concentration of half-maximal effect.

The experiment can be described thus: Concentration response confirmation VP16 counterscreen for inhibitors of ROR gamma transcriptional activity. Note: nearly all actives have a fitted effect of over 70% in size. The following applies: Drosophila S2 Gal4-VP16 UAS-luciferase, luminescence, 20 h; series mostly up to 46.1 µM; activity change, negative = inhibition: at the top concentration. The method, boiled down: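 Drosophila Schneider cells stably carrying Gal4-VP16 under metallothionein promoter plus UAS-Photinus luciferase. Compound preincubated 1 hr, then 700 uM copper sulfate induction for 20 hr at ambient temperature; luminescence read.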
For the compound `O=C(CCCN1C(=O)/C(=C/c2ccccc2Cl)SC1=S)Nc1cccnc1`, the Potency is 14.1 µM (active).

As for `Cc1nn(-c2ccccc2)c(C)c1C(=O)Nc1nnc(-c2ccco2)o1`, the Potency was 1.25 µM (active).

Consider `Cc1cccc(-c2ocnc2C(=O)Nc2ccccc2NC(=O)c2ccccn2)c1`, for which the Potency is 7.91 µM (active).

As to `Cc1cc(NC(=O)CN2CCOCC2)n(-c2nc3ccccc3s2)n1`, the Potency is 12.5 µM (active).

As to `O=S(=O)(NCc1ccccn1)C(F)(F)F`, the Potency was 25 µM (active).

In the case of `COC(=O)c1ccc(OCC(=O)c2ccc(O)cc2O)cc1`, the Potency was 1.58 µM (active).

Take `Fc1cccc2sc(Nc3nnc(-c4ccco4)o3)nc12`: the Potency is 6.28 µM (active).

With `CCC(C)[C@H](NC(=O)NCc1ccco1)C(=O)O` (some centres undefined), the “activity change, negative = inhibition” value is -8.74%.

As for `CC(=O)c1cnc2nc(C(F)(F)F)nn2c1C`, the “activity change, negative = inhibition” value is 1.06%.

As for `Cc1cc(NCc2ccccn2)n2ncc(-c3ccc(Cl)cc3)c2n1`, the Potency was 0.996 µM (active).

For `COc1ccc(C(=O)/C=C/c2ccc(OC)cc2OC)c(O)c1`, the “activity change, negative = inhibition” value was 20.2%.

Take `CC(C)(C)c1cc(C(=O)N2CCc3ccccc32)ccn1`: the “activity change, negative = inhibition” value was 4.76%.

On to `Cc1ccc(C(=O)O/N=C/c2ccc(N(C)C)cc2)cc1`, for which the “activity change, negative = inhibition” value is 15.9%.

On to `COc1ccc(OC)c(NC(=S)N(CCc2c(C)[nH]c3ccccc23)Cc2cccs2)c1`, for which the “activity change, negative = inhibition” value is 11.4%.

As to `COc1ccc2nc(NC(=O)c3sc4nc(C)cc(C)c4c3N)sc2c1`, the Potency is 0.0791 µM (active).

On to `CC(C)(C)c1ccc(-c2noc(CCC(=O)Nc3cccnc3)n2)cc1`, for which the Potency is 1.99 µM (active).

In the case of `Cc1cc(Br)c2nc3c(c(C(=O)O)c2c1)CCCCC3`, the “activity change, negative = inhibition” value is -16.4%.

With `COc1ccc(-n2ncc(Cl)c(Cl)c2=O)cc1`, the Potency was 19.9 µM (active).

For `CCN(CC(=O)NCCc1ccc(Cl)cc1)Cc1nc2ccccc2c(=O)[nH]1`, the Potency is 25 µM (active).

In the case of `CNc1cc(C(F)(F)F)nc(-c2ccccn2)n1`, the Potency was 8.88 µM (active).

Consider `O=c1c2cc(Br)ccc2[nH]c(=S)n1Cc1cccnc1`, for which the Potency is 11.2 µM (active).

For `C=C(C)c1cccc(C(C)(C)NC(=O)N2CCN(CC)CC2)c1`, the “activity change, negative = inhibition” value was -13.2%.

Take `COc1ccc2oc(=O)c(C(=O)Nc3ccccc3C)cc2c1`: the Potency was 7.91 µM (active).

`CCOC(=O)C(C(=O)OCC)C(C(=O)OCC)N1CCOCC1` (centres undefined): the Potency was 3.53 µM (active).

As to `CC(=O)c1cccc(N(CC(=O)Nc2ccccc2C(=O)N2CCCC2)S(C)(=O)=O)c1`, the “activity change, negative = inhibition” value is 3.74%.

Turning to `CN(Cc1nc2ccccc2c(=O)[nH]1)Cc1nc2ccsc2c(=O)[nH]1`, the Potency is 4.99 µM (active).

As for `c1csc(CCNc2ncnc3sc4c(c23)CCC4)c1`, the Potency is 25 µM (active).

On to `O=C(NC(=S)Nc1nc(-c2ccccc2)cs1)c1cncc(Br)c1`, for which the Potency was 7.91 µM (active).

For the compound `COc1ccccc1CNC(=O)[C@@H](NC(=O)C1CCN(C(=O)[C@@H]2CCCN2C(=O)OC(C)(C)C)CC1)C(C)C`, the “activity change, negative = inhibition” value is 0.516%.

`CN(Cc1ccccc1)c1ncnc2ccc(Br)cc12`: the “activity change, negative = inhibition” value was -13.1%.

With `O=C(CSc1nc2ccc(NC(=O)CSc3nnnn3Cc3ccccc3)cc2s1)Nc1ccccc1`, the “activity change, negative = inhibition” value is 6.86%.

Regarding `O=[N+]([O-])c1cc2c(cc1/C=N/Nc1nc(Nc3ccccc3)nc(N3CCCCC3)n1)OCO2`, the “activity change, negative = inhibition” value was 11.4%.

With `Cc1ccc(-c2n[nH]c(=S)n2/N=C/C=C\c2ccccc2[N+](=O)[O-])cc1`, the “activity change, negative = inhibition” value was -3.42%.

`Cc1ccc(C)c(-n2[nH]c3c4c(ccc3c2=O)C(=O)c2ccccc2C4=O)c1`: the “activity change, negative = inhibition” value is -24.7%.

For the origin of these results see PubChem BioAssay AID2763 (National Center for Advancing Translational Sciences (NCATS), 2010).
